In PubChem BioAssay (EPA / NIEHS) one finds outcome and AC50 data, which are given here for two compounds.

Several values for one entry are separate records, joined by “and”; a condition that tells them apart may be missing. Equal values may be shown once. The source holds several records for some structures; these can differ, active in one and inactive in another. Activity calls are given as the source filed them. Rule for the calls: active = hit-call score of the fitted dose curve at least 0.9, where 1 is the maximum; inactive = score below 0.9.

Usually AC50 stands for the midpoint of the concentration-response curve, whichever way the signal moves.

Common to all, as to details: mRNA level, 48 h; actives raise or lower the signal
Read-out in assay [1]: MYC, MYC (gene 4609)
As to the kind of experiment: LTEA_HepaRG_MYC: Life Technologies and Expression Analysis (LTEA) Assay for MYC using HepaRG (AID 2283518). In a few lines: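 Expression changes were scored by TaqMan qRT-PCR with ACTB, GAPDH and POLR2A normalization. Cultures in serum-free induction medium received duplicate 8-point concentration series, highest 100 uM, for 48 h; DMSO (0.5%) served as baseline.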

Read-out in assay [2]: Paternally Expressed 10 (PEG10), PEG10 (gene 23089)
As to the kind of experiment: LTEA_HepaRG_PEG10: Life Technologies and Expression Analysis (LTEA) Assay for Paternally Expressed 10 (PEG10) using HepaRG (AID 2283520).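 For AC50: PEG10 transcript by qRT-PCR normalised to ACTB GAPDH and POLR2A.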 In a few lines:
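Chemicals tested on HepaRG cells for 48 h, highest concentration 100 uM. PEG10 expression assessed by qRT-PCR relative to DMSO control.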

Read-out in assay [3]: Nuclear factor NF-kappa-B p105 subunit (Homo sapiens) (UniProt P19838)
As to the kind of experiment: LTEA_HepaRG_NFKB1: Life Technologies and Expression Analysis (LTEA) Assay for Nuclear Factor Kappa B Subunit 1 (NFKB1) using HepaRG (AID 2283521).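 Note: TaqMan qRT-PCR transcript normalised to ACTB GAPDH and POLR2A housekeeping genes.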 In a few lines: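 Differentiated human HepaRG cells were exposed for 48 h in serum-free induction medium to eight concentrations (top 100 uM, half-log steps, 0.5% DMSO), in duplicate. NFKB1 mRNA was measured by TaqMan qRT-PCR, normalized to ACTB/GAPDH/POLR2A, and fitted bidirectionally against DMSO.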

Read-out in assay [4]: Protein phosphatase 2A (PPP2R4), PTPA (gene 5524)
The assay can be described thus: LTEA_HepaRG_PPP2R4: Life Technologies and Expression Analysis (LTEA) Assay for Protein phosphatase 2A (PPP2R4) using HepaRG (AID 2283522). In a few lines:
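Gene-expression endpoint in HepaRG hepatic cells: 48 h treatment across eight half-log concentrations up to 100 uM in 0.5% DMSO. PPP2R4 mRNA by qRT-PCR, normalized to three endogenous control genes.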

Read-out in assay [5]: Phosphatase and tensin (PTEN), PTEN (gene 5728)
The assay can be described thus: LTEA_HepaRG_PTEN: Life Technologies and Expression Analysis (LTEA) Assay for Phosphatase and tensin (PTEN) using HepaRG (AID 2283523). In a few lines:
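HepaRG cells, 48 h after plating, exposed in duplicate for 48 h in serum-free induction medium to 8 half-log concentrations up to 100 uM (0.5% DMSO). PTEN mRNA by qRT-PCR, normalized to ACTB, GAPDH, POLR2A; bidirectional fit versus DMSO.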

Read-out in assay [6]: solute carrier (SLC22A1), SLC22A1 (gene 6580)
As to the kind of experiment: LTEA_HepaRG_SLC22A1: Life Technologies and Expression Analysis (LTEA) Assay for solute carrier (SLC22A1) using HepaRG (AID 2283524). A digest of the protocol:
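Differentiated human HepaRG cells in serum-free induction medium, exposed 48 h in duplicate to 8-point half-log series from 100 µM top in 0.5% DMSO. SLC22A1 mRNA by TaqMan qRT-PCR normalized to ACTB, GAPDH, POLR2A; bidirectional fit versus DMSO.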

Read-out in assay [7]: Pyruvate Dehydrogenase Kinase 4 (PDK4), PDK4 (gene 5166)
The assay can be described thus: LTEA_HepaRG_PDK4: Life Technologies and Expression Analysis (LTEA) Assay for Pyruvate Dehydrogenase Kinase 4 (PDK4) using HepaRG (AID 2283525). A digest of the protocol:
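HepaRG cells plated 48 h, then switched to serum-free induction medium and exposed in duplicate for 48 h to 8 half-log concentrations from 100 uM in 0.5% DMSO. PDK4 mRNA measured by qRT-PCR, normalized to ACTB, GAPDH and POLR2A; bidirectional fit versus DMSO.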

Read-out in assay [8]: NAD(P)H dehydrogenase [quinone] 1 (NQO1), NQO1 (gene 1728)
The assay can be described thus: LTEA_HepaRG_NQO1: Life Technologies and Expression Analysis (LTEA) Assay for NAD(P)H dehydrogenase [quinone] 1 (NQO1) using HepaRG (AID 2283526). A digest of the protocol:
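Human HepaRG hepatic cells received chemicals for 48 h in serum-free induction medium with 0.5% DMSO, up to 100 uM. Expression was assessed by TaqMan qRT-PCR against housekeeping controls and fitted bidirectionally against DMSO.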

Read-out in assay [9]: Nuclear factor erythroid 2-related factor 2 (Homo sapiens) (UniProt Q16236)
As to the kind of experiment: LTEA_HepaRG_NFE2L2: Life Technologies and Expression Analysis (LTEA) Assay for Nuclear factor erythroid 2-related factor 2 (NFE2L2) Transcription Factor using HepaRG (AID 2283527).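 Note: TaqMan qRT-PCR transcript level normalised to ACTB GAPDH and POLR2A housekeeping genes.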 In a few lines: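 Differentiated human HepaRG cells, serum-free induction medium, exposed 48 h in duplicate to eight half-log concentrations up to 100 uM in 0.5% DMSO. NFE2L2 mRNA by Fluidigm TaqMan qRT-PCR, normalised to ACTB, GAPDH, POLR2A; bidirectional change versus DMSO.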

Read-out in assay [10]: succinate dehydrogenase complex iron sulfur subunit B (SDHB), SDHB (gene 6390)
As to the kind of experiment: LTEA_HepaRG_SDHB: Life Technologies and Expression Analysis (LTEA) Assay for succinate dehydrogenase complex iron sulfur subunit B (SDHB) using HepaRG (AID 2283528). A digest of the protocol: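 HepaRG, 48 h exposure, 8-pt half-log series from 100 uM in 0.5% DMSO, duplicates. Readout: SDHB mRNA by Fluidigm qRT-PCR vs housekeeping genes; bidirectional fit relative to DMSO.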

Read-out in assay [11]: Signal transducer and activator of transcription 3 (Homo sapiens) (UniProt P40763)
The assay can be described thus: LTEA_HepaRG_STAT3: Life Technologies and Expression Analysis (LTEA) Assay for Signal transducer and activator of transcription (STAT3) using HepaRG (AID 2283529). A digest of the protocol:
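Differentiated HepaRG cells, serum-free induction medium, dosed 48 h in duplicate, 8 half-log concentrations from 100 uM in 0.5% DMSO. STAT3 mRNA by qRT-PCR, normalised to ACTB, GAPDH, POLR2A; bidirectional fit versus DMSO.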

Read-out in assay [12]: solute carrier (SLCO1B1), SLCO1B1 (gene 10599)
As to the kind of experiment: LTEA_HepaRG_SLCO1B1: Life Technologies and Expression Analysis (LTEA) Assay for solute carrier (SLCO1B1) using HepaRG (AID 2283530). A digest of the protocol: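 Human HepaRG cultures treated for 48 h with an eight-concentration half-log series topping at 100 uM; SLCO1B1 measured by qRT-PCR and fitted bidirectionally relative to DMSO.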

Read-out in assay [13]: sulfotransferase 2A1 (SULT2A1), SULT2A1 (gene 6822)
As to the kind of experiment: LTEA_HepaRG_SULT2A1: Life Technologies and Expression Analysis (LTEA) Assay for sulfotransferase 2A1 (SULT2A1) using HepaRG (AID 2283531). A digest of the protocol:
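Gene-expression endpoint in a human liver cell line: SULT2A1 mRNA change after 48 h chemical treatment, curves fitted in both directions relative to 0.5% DMSO vehicle. Concentrations spanned eight half-log steps from 100 uM.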

Read-out in assay [14]: Transforming Growth Factor (TGFA), TGFA (gene 7039)
The assay can be described thus: LTEA_HepaRG_TGFA: Life Technologies and Expression Analysis (LTEA) Assay for Transforming Growth Factor (TGFA) using HepaRG (AID 2283532). In a few lines: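 Differentiated HepaRG cells exposed 48 hours in serum-free induction medium, 0.5% DMSO vehicle, 8-point half-log series from 100 uM, in duplicate. TGFA mRNA by TaqMan qRT-PCR, normalised to ACTB, GAPDH, POLR2A; bidirectional fit versus DMSO.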

Read-out in assay [15]: Transforming Growth Factor (TGFB1), TGFB1 (gene 7040)
The assay can be described thus: LTEA_HepaRG_TGFB1: Life Technologies and Expression Analysis (LTEA) Assay for Transforming Growth Factor (TGFB1) Transporter using HepaRG (AID 2283533). In a few lines: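 Eight-point concentration-response (max 100 uM, half-log) in HepaRG under serum-free induction conditions, 48 h. TGFB1 mRNA by qRT-PCR, housekeeping-normalized.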

Read-out in assay [16]: Tumor necrosis factor receptor 1 (TNFRSF1A), TNFRSF1A (gene 7132)
As to the kind of experiment: LTEA_HepaRG_TNFRSF1A: Life Technologies and Expression Analysis (LTEA) Assay for Tumor necrosis factor receptor 1 (TNFRSF1A) using HepaRG (AID 2283535). A digest of the protocol:
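Assay uses 48 h chemical treatment of differentiated HepaRG monolayers, tested in duplicate at eight concentrations from 100 uM downward in 0.5% DMSO. mRNA is normalized to ACTB, GAPDH and POLR2A, with induction or suppression fitted relative to vehicle.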

Read-out in assay [17]: Thyroid Hormone Responsive (THRSP), THRSP (gene 7069)
The assay can be described thus: LTEA_HepaRG_THRSP: Life Technologies and Expression Analysis (LTEA) Assay for Thyroid Hormone Responsive (THRSP) using HepaRG (AID 2283536). A digest of the protocol: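 Differentiated HepaRG cells treated 48 h in serum-free induction medium with 8 half-log concentrations up to 100 uM (0.5% DMSO), duplicates. THRSP mRNA by TaqMan qRT-PCR normalised to ACTB, GAPDH, POLR2A; bidirectional fit versus DMSO.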

Read-out in assay [18]: Cellular tumor antigen p53 (Homo sapiens) (UniProt P04637)
As to the kind of experiment: LTEA_HepaRG_TP53: Life Technologies and Expression Analysis (LTEA) Assay for Tumor Protein P53 (TP53) using HepaRG (AID 2283537). A digest of the protocol:
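HepaRG, 48 h exposure, top 100 uM, half-log 8-point, 0.5% DMSO vehicle, duplicates. Read: TP53 mRNA by TaqMan qRT-PCR, normalised to ACTB/GAPDH/POLR2A; bidirectional fit vs DMSO.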

Read-out in assay [19]: matrix metalloproteinase-3 (MMP3), MMP3 (gene 4314)
As to the kind of experiment: LTEA_HepaRG_MMP3: Life Technologies and Expression Analysis (LTEA) Assay for matrix metalloproteinase-3 (MMP3) using HepaRG (AID 2283519). A digest of the protocol:
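HepaRG cells (~100,000/well) in serum-free induction medium were dosed in duplicate for 48 h with an 8-point half-log series from 100 uM, 0.5% DMSO. MMP3 mRNA was quantified by Fluidigm TaqMan qRT-PCR, normalized to three housekeeping genes.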

Chain of Cellular tumor antigen p53 (Homo sapiens) (P04637 whole entry, looked up): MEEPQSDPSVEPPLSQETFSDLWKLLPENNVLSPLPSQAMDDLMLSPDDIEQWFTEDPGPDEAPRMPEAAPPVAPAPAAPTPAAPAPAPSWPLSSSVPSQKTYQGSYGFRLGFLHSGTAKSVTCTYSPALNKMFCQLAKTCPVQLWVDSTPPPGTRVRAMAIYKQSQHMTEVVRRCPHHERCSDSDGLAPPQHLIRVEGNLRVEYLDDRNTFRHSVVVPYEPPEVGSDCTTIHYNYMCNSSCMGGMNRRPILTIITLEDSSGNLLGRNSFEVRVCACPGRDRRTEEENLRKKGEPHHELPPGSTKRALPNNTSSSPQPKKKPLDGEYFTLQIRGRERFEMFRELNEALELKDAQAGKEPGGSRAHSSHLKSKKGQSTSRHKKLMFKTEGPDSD
Chain of Nuclear factor erythroid 2-related factor 2 (Homo sapiens) (Q16236 whole entry, looked up): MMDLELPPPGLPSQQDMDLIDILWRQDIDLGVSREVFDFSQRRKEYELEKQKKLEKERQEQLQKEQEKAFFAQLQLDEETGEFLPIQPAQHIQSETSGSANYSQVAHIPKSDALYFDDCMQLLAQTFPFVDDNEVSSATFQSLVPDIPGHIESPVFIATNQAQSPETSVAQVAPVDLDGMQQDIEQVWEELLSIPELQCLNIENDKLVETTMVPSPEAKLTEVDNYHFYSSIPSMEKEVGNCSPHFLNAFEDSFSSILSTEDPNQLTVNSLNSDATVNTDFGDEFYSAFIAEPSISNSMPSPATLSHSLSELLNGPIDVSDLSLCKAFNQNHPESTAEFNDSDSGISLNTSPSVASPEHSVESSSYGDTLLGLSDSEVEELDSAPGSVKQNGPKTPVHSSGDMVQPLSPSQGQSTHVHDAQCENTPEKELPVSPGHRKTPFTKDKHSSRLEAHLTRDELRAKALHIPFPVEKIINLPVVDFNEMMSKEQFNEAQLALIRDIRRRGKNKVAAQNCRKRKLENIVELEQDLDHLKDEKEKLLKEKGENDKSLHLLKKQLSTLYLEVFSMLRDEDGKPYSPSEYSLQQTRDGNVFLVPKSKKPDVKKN
Chain of Nuclear factor NF-kappa-B p105 subunit (Homo sapiens) (P19838 whole entry, looked up): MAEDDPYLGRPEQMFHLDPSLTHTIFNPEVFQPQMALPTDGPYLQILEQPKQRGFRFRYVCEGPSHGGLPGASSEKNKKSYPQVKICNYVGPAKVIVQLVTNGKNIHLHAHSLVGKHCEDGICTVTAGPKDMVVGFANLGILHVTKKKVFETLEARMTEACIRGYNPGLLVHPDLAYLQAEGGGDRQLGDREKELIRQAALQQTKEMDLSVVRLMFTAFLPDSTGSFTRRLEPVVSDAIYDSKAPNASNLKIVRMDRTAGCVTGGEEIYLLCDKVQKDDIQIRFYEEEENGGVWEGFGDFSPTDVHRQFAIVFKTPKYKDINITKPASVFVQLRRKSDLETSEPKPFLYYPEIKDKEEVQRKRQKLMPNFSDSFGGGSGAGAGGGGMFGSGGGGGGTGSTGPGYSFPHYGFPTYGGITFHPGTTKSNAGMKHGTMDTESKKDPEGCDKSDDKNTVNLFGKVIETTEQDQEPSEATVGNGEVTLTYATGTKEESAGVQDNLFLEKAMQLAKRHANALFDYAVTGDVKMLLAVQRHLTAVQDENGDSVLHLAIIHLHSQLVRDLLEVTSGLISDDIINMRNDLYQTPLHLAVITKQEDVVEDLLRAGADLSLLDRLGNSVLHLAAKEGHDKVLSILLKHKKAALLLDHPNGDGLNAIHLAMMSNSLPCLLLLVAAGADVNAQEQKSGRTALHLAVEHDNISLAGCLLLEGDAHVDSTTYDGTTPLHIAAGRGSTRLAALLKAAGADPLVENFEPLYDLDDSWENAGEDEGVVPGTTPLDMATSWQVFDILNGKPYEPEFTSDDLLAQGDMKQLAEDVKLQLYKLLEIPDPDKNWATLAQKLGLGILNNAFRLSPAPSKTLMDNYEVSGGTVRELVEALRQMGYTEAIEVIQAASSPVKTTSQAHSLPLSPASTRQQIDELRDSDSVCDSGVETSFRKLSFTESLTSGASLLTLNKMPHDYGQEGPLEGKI
Chain of Signal transducer and activator of transcription 3 (Homo sapiens) (P40763 whole entry, looked up): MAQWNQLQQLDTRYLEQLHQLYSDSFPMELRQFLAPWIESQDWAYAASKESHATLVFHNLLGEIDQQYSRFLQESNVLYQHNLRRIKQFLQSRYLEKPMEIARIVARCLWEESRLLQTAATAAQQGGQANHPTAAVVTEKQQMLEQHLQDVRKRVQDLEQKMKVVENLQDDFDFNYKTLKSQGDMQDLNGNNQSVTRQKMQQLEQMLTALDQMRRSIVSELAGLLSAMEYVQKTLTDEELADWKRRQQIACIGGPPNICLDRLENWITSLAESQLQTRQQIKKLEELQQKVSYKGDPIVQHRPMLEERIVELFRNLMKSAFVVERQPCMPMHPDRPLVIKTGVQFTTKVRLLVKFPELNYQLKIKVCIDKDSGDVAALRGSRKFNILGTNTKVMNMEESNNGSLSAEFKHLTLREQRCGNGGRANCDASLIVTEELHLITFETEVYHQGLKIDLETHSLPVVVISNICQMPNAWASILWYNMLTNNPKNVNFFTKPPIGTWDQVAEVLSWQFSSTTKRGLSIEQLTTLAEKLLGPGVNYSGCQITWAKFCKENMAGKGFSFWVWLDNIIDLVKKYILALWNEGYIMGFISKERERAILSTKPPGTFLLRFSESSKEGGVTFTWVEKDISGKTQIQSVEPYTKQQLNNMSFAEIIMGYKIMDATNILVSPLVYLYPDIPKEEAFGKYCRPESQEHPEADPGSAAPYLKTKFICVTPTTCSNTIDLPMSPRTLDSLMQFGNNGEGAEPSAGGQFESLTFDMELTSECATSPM

As to `C=CCC1=C(C)C(OC(=O)C2C(C=C(C)C)C2(C)C)CC1=O` (centres undefined), the compound was called inactive in assay [1], in assay [3], in assay [4], in [5], in assay [7] and in assay [8]. Also, the compound was classed as inactive in assay [9], in assay [10], in [11], in [12], in [13] and in assay [14]. Besides, the compound was called inactive in assay [15], in assay [16], in [17] and in assay [18]. For the same compound, the AC50 in assay [2] is 68.4 µM (active) and 79.7 µM (active) and 28.2 µM (active); in [6], 86.3 µM (active) and 83.2 µM (active) and 50 µM (active); in [7], 50 µM (active); in assay [10], 69.1 µM (active); in assay [12], 87.3 µM (active) and 50 µM (active); in [13], 86.7 µM (active).
On to `CC(Oc1ccc(Cl)cc1Cl)C(=O)O` (centres undefined), for which the compound was classed as inactive in assay [1], in assay [19], in [2], in assay [3], in assay [4] and in assay [5]. Further, the result in [6], in assay [8], in assay [9], in assay [10], in assay [11] and in [12] was inactive. Moreover, the call in [14], in assay [16], in [17] and in assay [18] was inactive. Further, in [7], the AC50 is 50 µM (active).
